Ten compounds from PubChem BioAssay (NCI) can be followed below.

This is part of a sample that, as a whole, favours compounds with a hit. Of some 79,000 tested, about 15% had one in any assay. Values without a mark were called inactive. The source made the active and inactive calls. Rule as the data show it: active = growth inhibition above about 70%; inactive = the rest.

Experiment [1] in a line: NCI Yeast Anticancer Drug Screen. Data for the rad50 strain (AID 155).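 Also: 0% = growth of vehicle-only cultures of the same strain.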 The settings on record: S. cerevisiae rad50 strain growth inhibition, hits give high values. A digest of the protocol: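 Compounds were tested on a yeast strain with an engineered DNA damage repair alteration; the reported value is growth inhibition normalised to vehicle treatment.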
The nature of experiment [2]: NCI Yeast Anticancer Drug Screen. Data for the mec2-1 strain (AID 157). The settings on record: S. cerevisiae mec2-1 strain, hits give high values. A digest of the protocol: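 Each compound was tested on mec2-1 yeast, a strain altered in DNA damage repair or cell cycle control. Growth inhibition is reported relative to vehicle.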
Experiment [3] can be described thus: NCI Yeast Anticancer Drug Screen. Data for the sgs1 mgt1 strain (AID 161).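 Also: 0% = growth of cultures given vehicle only.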 The settings on record: S. cerevisiae sgs1 mgt1 strain, hits give high values. The method in brief: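 Test agents were incubated with a DNA-repair-mutant yeast strain. Growth was then read and compared against vehicle-treated controls.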
Experiment [4] is described as follows: NCI Yeast Anticancer Drug Screen. Data for the cln2 rad14 strain (AID 165).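 Also: 0% = growth equal to vehicle treated cultures.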 The settings on record: S. cerevisiae cln2 rad14 strain, hits give high values. A digest of the protocol: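 Test compounds were added to cln2 rad14 yeast cultures; inhibition of growth was then determined by comparison with vehicle treatment.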
Experiment [5] can be described thus: NCI Yeast Anticancer Drug Screen. Data for the bub3 strain (AID 167). The settings on record: S. cerevisiae bub3 mutant strain, hits give high values. The method in brief: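 Growth of a checkpoint-deficient yeast mutant is measured after compound exposure. Values represent inhibition relative to vehicle.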
Experiment [6] in a line: NCI Yeast Anticancer Drug Screen. Data for the mlh1 rad18 strain (AID 175). Conditions: S. cerevisiae mlh1 rad18 strain growth inhibition, hits give high values. The method in brief:
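Inhibition values reflect reduced growth of mutant yeast versus vehicle-treated controls following compound exposure; the mutations affect DNA damage repair.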

[7] abbreviates: at 5.0 µM (retest, dose inferred, filed as 0.5).
Where [8] appears, read: at 50.0 µM (retest, dose inferred, filed as 5.0).

Take `Oc1c(Cl)c(Cl)cc(Cl)c1Cl`: the growth inhibition in experiment [1] (setting [7]) is 8%; in experiment [1] (setting [8]) it was 90% (active); in experiment [1] (at 50.0 µM), 23.5%; in experiment [2] (setting [7]), 7%; in experiment [2] (setting [8]), 97% (active); in experiment [2] (at 50.0 µM), 68.9%. The growth inhibition in experiment [3] (setting [7]) is 34%; in experiment [3] (setting [8]), 95% (active); in experiment [3] (at 50.0 µM), 61.1%; in experiment [4] (setting [7]), -27%; in experiment [4] (setting [8]), 94% (active); in experiment [4] (at 50.0 µM), 79.8% (active). Further, the growth inhibition in experiment [5] (setting [7]) is 13%; in experiment [5] (setting [8]) it was 92% (active); in experiment [5] (at 50.0 µM), 48.3%; in experiment [6] (setting [7]), -6%; in experiment [6] (setting [8]) it was 92% (active); in experiment [6] (at 50.0 µM) it was 61.8%.
On to `Oc1c(Cl)cc(Cl)c2ccccc12`, for which the growth inhibition in experiment [1] (setting [7]) is 11%; in experiment [1] (setting [8]), 71% (active); in experiment [1] (at 50.0 µM) it was 86.5% (active); in experiment [2] (setting [7]) it was 7%; in experiment [2] (setting [8]), 38%; in experiment [2] (at 50.0 µM), 27.6%. Moreover, the growth inhibition in experiment [3] (setting [7]) was 4%; in experiment [3] (setting [8]), 63%; in experiment [3] (at 50.0 µM), 91.5% (active); in experiment [4] (setting [7]), 5%; in experiment [4] (setting [8]) it was 14%; in experiment [4] (at 50.0 µM) it was -18.9%. For the same compound, the growth inhibition in experiment [5] (setting [7]) is 12%; in experiment [5] (setting [8]), 44%; in experiment [5] (at 50.0 µM), 9.2%; in experiment [6] (setting [7]), 13%; in experiment [6] (setting [8]), 74% (active); in experiment [6] (at 50.0 µM), 87% (active).
As for `CC(=O)[C-](I)C(C)=O.CC(=O)[C-](I)C(C)=O.CC(=O)[C-](I)C(C)=O.[Ru+3]`, the growth inhibition in experiment [1] (setting [7]) is -6%; in experiment [1] (setting [8]), 90% (active); in experiment [1] (at 50.0 µM) it was 48.2%; in experiment [2] (setting [7]), 14%; in experiment [2] (setting [8]), 95% (active); in experiment [2] (at 50.0 µM), 90.5% (active). The growth inhibition was 5% in experiment [3] (setting [7]); 89% (active) in experiment [3] (setting [8]); 35.8% in experiment [3] (at 50.0 µM); 26% in experiment [4] (setting [7]); 85% (active) in experiment [4] (setting [8]); 7.45% in experiment [4] (at 50.0 µM). The growth inhibition in experiment [5] (setting [7]) was 18%; in experiment [5] (setting [8]), 90% (active); in experiment [5] (at 50.0 µM), -1.95%; in experiment [6] (setting [7]), 32%; in experiment [6] (setting [8]), 96% (active); in experiment [6] (at 50.0 µM) it was 53.5%.
`CC(C)C12C=C3CCC4C(C)(C(=O)O)CCCC4(C)C3(CC1)OO2` (stereo not given): the growth inhibition in experiment [1] (setting [7]) is 13%; in experiment [1] (setting [8]), 90% (active); in experiment [1] (at 50.0 µM), 93.7% (active); in experiment [2] (setting [7]), -1%; in experiment [2] (setting [8]), 95% (active); in experiment [2] (at 50.0 µM), 95% (active). Also, the growth inhibition in experiment [3] (setting [7]) is 7%; in experiment [3] (setting [8]) it was 90% (active); in experiment [3] (at 50.0 µM) it was 97.6% (active); in experiment [4] (setting [7]) it was -6%; in experiment [4] (setting [8]) it was 94% (active); in experiment [4] (at 50.0 µM), 86.4% (active). The growth inhibition in experiment [5] (setting [7]) is -8%; in experiment [5] (setting [8]), 91% (active); in experiment [5] (at 50.0 µM), 96.4% (active); in experiment [6] (setting [7]), 1%; in experiment [6] (setting [8]) it was 95% (active); in experiment [6] (at 50.0 µM), 96.9% (active).
For the compound `CCN1CCC(O)(c2ccc(Cl)cc2)C(C(=O)c2ccc(Cl)cc2)C1` (stereo not given), the growth inhibition in experiment [1] (setting [7]) is -8%; in experiment [1] (setting [8]), 65%; in experiment [1] (at 50.0 µM), 99% (active); in experiment [2] (setting [7]), 6%; in experiment [2] (setting [8]), 74% (active); in experiment [2] (at 50.0 µM), 97.8% (active). Also, the growth inhibition in experiment [3] (setting [7]) is 3%; in experiment [3] (setting [8]), 67%; in experiment [3] (at 50.0 µM), 98.8% (active); in experiment [4] (setting [7]), -7%; in experiment [4] (setting [8]), 93% (active); in experiment [4] (at 50.0 µM), 97.2% (active). The growth inhibition is 18% in experiment [5] (setting [7]); 80% (active) in experiment [5] (setting [8]); 98.5% (active) in experiment [5] (at 50.0 µM); 3% in experiment [6] (setting [7]); 77% (active) in experiment [6] (setting [8]); 98.5% (active) in experiment [6] (at 50.0 µM).
On to `NC(=O)Nc1ccc([As](Sc2ccccc2C(=O)O)Sc2ccccc2C(=O)O)cc1`, for which the growth inhibition in experiment [1] (setting [7]) was -1%; in experiment [1] (setting [8]), 14%; in experiment [1] (at 50.0 µM), 15.9%; in experiment [2] (setting [7]), -3%; in experiment [2] (setting [8]), -1%; in experiment [2] (at 50.0 µM), 4.75%. The growth inhibition in experiment [3] (setting [7]) was -3%; in experiment [3] (setting [8]) it was 10%; in experiment [3] (at 50.0 µM) it was 17.3%; in experiment [4] (setting [7]), -8%; in experiment [4] (setting [8]), 24%; in experiment [4] (at 50.0 µM), 28.9%. For the same compound, the growth inhibition is -8% in experiment [5] (setting [7]); 26% in experiment [5] (setting [8]); -7.1% in experiment [5] (at 50.0 µM); -4% in experiment [6] (setting [7]); 8% in experiment [6] (setting [8]); 20.1% in experiment [6] (at 50.0 µM).
In the case of `NC(=O)c1cc([N+](=O)[O-])c(Cl)c([N+](=O)[O-])c1`, the growth inhibition in experiment [1] (setting [7]) was 50%; in experiment [1] (setting [8]) it was 89% (active); in experiment [1] (at 50.0 µM), 88.2% (active); in experiment [2] (setting [7]), 62%; in experiment [2] (setting [8]), 84% (active); in experiment [2] (at 50.0 µM), 86.3% (active). For the same compound, the growth inhibition in experiment [3] (setting [7]) was 38%; in experiment [3] (setting [8]), 98% (active); in experiment [3] (at 50.0 µM), 89% (active); in experiment [4] (setting [7]), 36%; in experiment [4] (setting [8]) it was 97% (active); in experiment [4] (at 50.0 µM), 56.5%. Also, the growth inhibition is 49% in experiment [5] (setting [7]); 97% (active) in experiment [5] (setting [8]); 88.5% (active) in experiment [5] (at 50.0 µM); 57% in experiment [6] (setting [7]); 85% (active) in experiment [6] (setting [8]); 88.7% (active) in experiment [6] (at 50.0 µM).
As for `Cc1cc(OC(=O)N(CCCl)CCCl)c(C(C)C)cc1N=O`, the growth inhibition in experiment [1] (setting [7]) was 19%; in experiment [1] (setting [8]) it was 91% (active); in experiment [1] (at 50.0 µM), 97.3% (active); in experiment [2] (setting [7]) it was 20%; in experiment [2] (setting [8]), 97% (active); in experiment [2] (at 50.0 µM) it was 97.5% (active). Also, the growth inhibition was 17% in experiment [3] (setting [7]); 96% (active) in experiment [3] (setting [8]); 78.5% (active) in experiment [3] (at 50.0 µM); 10% in experiment [4] (setting [7]); 92% (active) in experiment [4] (setting [8]); 97.2% (active) in experiment [4] (at 50.0 µM). Further, the growth inhibition in experiment [5] (setting [7]) was 1%; in experiment [5] (setting [8]), 94% (active); in experiment [5] (at 50.0 µM) it was 18.8%; in experiment [6] (setting [7]), 33%; in experiment [6] (setting [8]) it was 97% (active); in experiment [6] (at 50.0 µM), 97.7% (active).
For `Nc1nc(N)c(-c2ccc(Cl)c(Cl)c2)c(CCc2ccc(CNC(=O)c3cccc(S(=O)(=O)F)c3)cc2)n1`, the growth inhibition in experiment [1] (setting [7]) was -3%; in experiment [1] (setting [8]), 96% (active); in experiment [1] (at 50.0 µM) it was 62.7%; in experiment [2] (setting [7]) it was -1%; in experiment [2] (setting [8]), 99% (active); in experiment [2] (at 50.0 µM) it was 59.2%. In addition, the growth inhibition is 7% in experiment [3] (setting [7]); 99% (active) in experiment [3] (setting [8]); 45.9% in experiment [3] (at 50.0 µM); -10% in experiment [4] (setting [7]); 97% (active) in experiment [4] (setting [8]); 54.6% in experiment [4] (at 50.0 µM). Also, the growth inhibition in experiment [5] (setting [7]) is -9%; in experiment [5] (setting [8]) it was 98% (active); in experiment [5] (at 50.0 µM), 47.4%; in experiment [6] (setting [7]) it was 30%; in experiment [6] (setting [8]), 98% (active); in experiment [6] (at 50.0 µM) it was 54%.
In the case of `CCC[CH2][Sn]([CH2]CCC)([O]C(=O)CCC(C)=O)[O]C(=O)CCC(C)=O`, the growth inhibition was 73% (active) in experiment [1] (setting [7]); 98% (active) in experiment [1] (setting [8]); 87% (active) in experiment [1] (at 50.0 µM); 80% (active) in experiment [2] (setting [7]); 99% (active) in experiment [2] (setting [8]); 91.7% (active) in experiment [2] (at 50.0 µM). In addition, the growth inhibition in experiment [3] (setting [7]) was 79% (active); in experiment [3] (setting [8]) it was 99% (active); in experiment [3] (at 50.0 µM), 89.7% (active); in experiment [4] (setting [7]), 74% (active); in experiment [4] (setting [8]), 99% (active); in experiment [4] (at 50.0 µM) it was 90.3% (active). In addition, the growth inhibition in experiment [5] (setting [7]) was 89% (active); in experiment [5] (setting [8]), 99% (active); in experiment [5] (at 50.0 µM), 88.4% (active); in experiment [6] (setting [7]) it was 81% (active); in experiment [6] (setting [8]), 98% (active); in experiment [6] (at 50.0 µM), 91.7% (active).
